# Results published in PubChem BioAssay AID652154 (Broad Institute, 2013).
# Hit rate of the full screen: of about 360,000 compounds, about 4,200 (1.2%) were called active. For the sample, actives were picked, then their nearest neighbours and some compounds at random. A number with no mark means an inactive call.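 The calls were made as follows: active = mean replicate inhibition at least 60% with every replicate also reaching 60%; inconclusive = only one of the two criteria is met; inactive = mean below 60% and not all replicates reaching 60%.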
# Assay: inhibitors of PAX8-driven TPO luciferase reporter, primary screen, RMG-I cells, single concentration (AID 652154);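 also: luciferase light reporting Pax8 driven TPO promoter activity; plate controls were median of neutral control wells for no effect and mitoxantrone controls for full effect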
# Details: SteadyGlo, 24 h, at 12.6 µM, hits give high values
row,Compound,inhibition
1,C[C@H](CO)N1C[C@H](C)[C@H](CN(C)CC2CC2)Oc2cc(-c3ccc(F)cc3)ccc2S1(=O)=O,-2.31%
2,COc1ccccc1NC(=O)N1CC(=O)N2[C@H](C1)[C@H](c1ccc(C#Cc3ccccc3)cc1)[C@@H]2CO,61.7% (active)
3,C[C@@H]1CCCCO[C@@H](CN(C)Cc2ccncc2)[C@H](C)CN([C@H](C)CO)C(=O)c2cc(NC(=O)NC3CCCCC3)ccc2O1,8.64%
4,CCCN1[C@H](C(=O)N2CCCCC2)[C@@H](CO)[C@@H]2Cn3c(ccc(-c4ccccc4F)c3=O)[C@@H]21,-10.5%
5,NC1=CC(=O)C(=O)c2cccnc21,117% (active)
6,C[C@H]1CCCCO[C@@H](CN(C)S(=O)(=O)c2cccs2)[C@@H](C)CN([C@@H](C)CO)C(=O)c2cc(NS(=O)(=O)c3ccc(Cl)cc3)ccc2O1,78.6% (active)
7,O=C(CC1CC1)N1CC[C@@H]2[C@H](CO)Nc3ccc(-c4ccc(F)cc4)cc3[C@@H]21,14%
8,CN1c2ccc(Br)cc2[C@H]2[C@H](CCN2S(=O)(=O)c2ccccc2)[C@@H]1CO,0.611%
9,CC=Cc1ccc2n(c1=O)C[C@@H]1[C@@H](CO)[C@H](C(=O)N[C@@H](C)c3ccccc3)[C@H]2N1Cc1ccncc1 (mixture of isomers),-0.758%
10,O=S(=O)(c1ccccc1)N1C[C@@H]2[C@H](c3ccccc31)[C@H](CO)N2Cc1ccccn1,19.7%
11,COc1ccnc(Oc2ccccc2)n1,-3.33%
12,COc1cccc(/C=N/Nc2ncc(C(F)(F)F)cc2Cl)c1O,63.6% (active)
13,C[C@H](CO)N1C[C@H](C)[C@@H](CN(C)S(=O)(=O)c2cccc(F)c2)OCc2ccccc2-c2c(n(C)c3ccccc23)C1=O,83.4% (active)
14,COc1ccc2c3c(n(C)c2c1)[C@@H](CO)N(Cc1ccncc1)CC31CN(C(=O)C2CCCCC2)C1,-15.5%
15,Cc1ccc(S(=O)(=O)Nc2ccc3c(c2)C(=O)N([C@@H](C)CO)C[C@@H](C)[C@H](CN(C)Cc2ccc4c(c2)OCO4)OCCCC[C@@H](C)O3)cc1,-3.85%
16,Cc1ccc(C)c(N2CCN(C(=O)CCCCCn3c(=S)[nH]c4ccc(N5CCOCC5)cc4c3=O)CC2)c1,95% (active)
17,Cc1ccc(S(=O)(=O)Nc2cccc3c2O[C@@H](CN(C)S(=O)(=O)c2c(C)noc2C)[C@@H](C)CN([C@H](C)CO)C3=O)cc1,-20.1%
18,CCCC#Cc1ccc2c(c1)O[C@H](CN(C)C(=O)CC)[C@@H](C)CN([C@H](C)CO)S2(=O)=O,-14.1%
19,CCCCCCCCC(=O)NCCOc1ccccc1,111% (active)
20,C[C@H]1CN([C@@H](C)CO)S(=O)(=O)c2ccc(C#CC3CCCC3)cc2O[C@H]1CN(C)C(=O)Cc1ccncc1,32.9%
21,C[C@H]1CN([C@@H](C)CO)C(=O)Cc2cc(NS(=O)(=O)c3cccs3)ccc2O[C@@H]1CN(C)Cc1ccc(Oc2ccccc2)cc1,-11%
22,O=C(C[C@@H]1C=C[C@H](NC(=O)CN2CCOCC2)[C@@H](CO)O1)NC1CCC1,-5.79%
23,CN(C(=O)CSc1nnc(C2CC2)n1C)C1CCCc2ccccc21 (stereo unspecified),8.2%
24,C[C@H](CO)N1C[C@H](C)[C@@H](CN(C)C(=O)Nc2ccnc(N3CCOCC3)c2)OCc2ccccc2-c2ccccc2C1=O,-26.9%

row,Compound,inhibition
1,CN(C)C(=O)c1ccc(-c2ccc([C@H]3[C@H](CO)N4C(=O)CN(C(=O)C5CCCC5)C[C@@H]34)cc2)cc1,-16.1%
2,COCC#Cc1ccc([C@H]2[C@H]3CN(Cc4ccncc4)CCCCN3[C@H]2CO)cc1,12.1%
3,COc1ccccc1-c1ccc2c(c1)O[C@H](CN(C)C(=O)c1cccnc1)[C@H](C)CN([C@@H](C)CO)S2(=O)=O,-1.96%
4,CO[C@@H]1CN(C)C(=O)c2cc(NC(=O)c3cnccn3)ccc2OC[C@@H](C)N(CC2CC2)C[C@H]1C,6.97%
5,COc1ccc2[nH]c(C(=O)Nc3ccccc3Cl)cc2c1,-22.1%
6,O=C(C[C@H]1CC[C@@H]2[C@H](COC[C@@H](O)CN2Cc2cc(F)cc(F)c2)O1)NC1CCC1,4.75%
7,C[C@@H]1CN([C@@H](C)CO)S(=O)(=O)c2ccc(/C=C/c3ccccc3)cc2O[C@H]1CN(C)Cc1ccccc1,11.4%
8,Cc1ccc(-c2cnc3c(c2)C(=O)N([C@H](C)CO)C[C@H](C)[C@@H](CN(C)C(=O)c2cccc(F)c2)O3)cc1,6.03%
9,CC(C)NC(=O)N(C)C[C@H]1OCCCC[C@H](C)Oc2ccc(NS(=O)(=O)c3cccs3)cc2C(=O)N([C@H](C)CO)C[C@@H]1C,-10.4%
10,COc1cc2ccccc2cc1C(=O)Nc1ccccc1C,-95.1%
11,C[C@@H]1CCCCO[C@H](CN(C)C(=O)c2ccccc2)[C@H](C)CN([C@H](C)CO)C(=O)c2cc(N(C)C)ccc2O1,12.7%
12,Cc1cccc(S(=O)(=O)N2C[C@H]3[C@@H](c4ccccc42)[C@H](CO)N3Cc2ccc3c(c2)OCO3)c1,32%
13,Cc1ccccc1S(=O)(=O)NCC[C@@H]1CC[C@H](NC(=O)C2CCC2)[C@@H](CO)O1,6.58%
14,O=C(CCl)Nc1ccc(Sc2ccc(NC(=O)CCl)cc2)cc1,87.7% (active)
15,CN(c1ccccc1)S(=O)(=O)c1cc(C(=O)OCC(=O)N2CCN(C(=O)c3ccco3)CC2)ccc1Cl,80.9% (active)
16,C[C@@H]1CN([C@H](C)CO)S(=O)(=O)c2ccc(C3=CCCC3)cc2O[C@H]1CN(C)C(=O)Nc1ccc2c(c1)OCO2,8.58%
17,COc1ccc(/C=C2/CCCc3ccccc3C2=O)cc1,-38.8%
18,CO[C@H]1CN(C)C(=O)c2ccc(NC(=O)C3CCC3)cc2OC[C@@H](C)NC[C@H]1C,9.77%
19,COc1cccc2sc(N(CCCN(C)C)C(=O)CCS(=O)(=O)c3ccccc3)nc12,97.8% (active)
20,CCCCc1c(-c2ccc(Cl)cc2)ncn1CCc1ccccc1OC,33.1%
21,C=CC[C@@H](CC(=O)N[C@H](CO)Cc1ccccc1)C(=O)N[C@@H](COC(=O)[C@@H](CC=C)Cc1ccc(F)cc1)Cc1c[nH]c2ccccc12,25.6%
22,CS(=O)(=O)N1[C@H](CO)[C@H](c2ccccc2)C12CN(C(=O)C1CC1)C2,-2.16%
23,CCCNC(=O)Nc1ccc2c(c1)OC[C@@H](C)N(CCC)C[C@H](C)[C@@H](OC)CN(C)C2=O,-2.35%
24,COc1ccccc1-c1ccc2c(c1)O[C@H](CN(C)C(=O)c1cccnc1)[C@@H](C)CN([C@H](C)CO)S2(=O)=O,15%

row,Compound,inhibition
1,Cc1cc2occ(CC(=O)NNC(=O)c3ccccc3F)c2cc1C,-1.24%
2,C[C@@H]1CCCCO[C@H](CN(C)Cc2ccncc2)[C@H](C)CN([C@H](C)CO)C(=O)c2cc(NC(=O)Nc3ccccc3)ccc2O1,18.7%
3,C[C@H](CO)N1C[C@H](C)[C@@H](CN(C)C(=O)Nc2ccc3c(c2)OCO3)Oc2ccc(NC(=O)NC3CCCCC3)cc2CC1=O,-23.2%
4,O=C(CCS(=O)(=O)c1ccccc1)Nc1nc2c(s1)CCCC2,51.3%
5,Cc1noc(C)c1S(=O)(=O)N(C)C[C@@H]1OCCCC[C@@H](C)Oc2ccc(NC(=O)Nc3ccccc3)cc2C(=O)N([C@H](C)CO)C[C@@H]1C,4.8%
6,O=C(C[C@H]1C[C@@H]2c3cc(NC(=O)c4cccnc4)ccc3O[C@@H]2[C@H](CO)O1)NCc1ccccn1,-7.94%
7,C[C@@H]1CN([C@@H](C)CO)S(=O)(=O)c2ccc(C#Cc3ccccc3)cc2O[C@@H]1CN(C)C(=O)Nc1ccccc1,3.61%
8,CO[C@H]1CN(C)C(=O)c2cc(NC(=O)c3ccc4c(c3)OCO4)ccc2OC[C@@H](C)N(CCC(F)(F)F)C[C@H]1C,-3.09%
9,Cc1noc(C)c1NC(=O)N(C)C[C@@H]1OCCCC[C@H](C)Oc2ccc(NC(=O)C3CCCCC3)cc2C(=O)N([C@H](C)CO)C[C@@H]1C,9.59%
10,COc1ccc(NC(=O)N(C)C[C@H]2OCCCC[C@@H](C)Oc3ccc(NS(=O)(=O)c4ccc(F)cc4)cc3C(=O)N([C@@H](C)CO)C[C@@H]2C)cc1,1.37%
11,Cc1noc(C)c1NC(=O)Nc1ccc2c(c1)C(=O)N([C@@H](C)CO)C[C@@H](C)[C@@H](CN(C)CC1CCCCC1)O2,-11.2%
12,CN(CC1CCCO1)S(=O)(=O)c1ccc(C(=O)Nc2ccc([N+](=O)[O-])cc2)cc1 (stereo unspecified),-4.55%
13,CCS(=O)(=O)Nc1ccc2c(c1)C(=O)N(C)[C@@H]1CC[C@@H](CC(=O)N3CCCCC3)O[C@H]1CO2,-5.14%
14,Cc1ccc(C)c(S(=O)(=O)N2CCN(c3ncnc4sccc34)CC2)c1,73.6% (active)
15,COc1ccccc1C1C2=C(COC2=O)Nc2cc3c(cc21)OCO3 (stereo unspecified),85.6% (active)
16,CCOc1ccccc1NC(=O)Cn1nnc(C(=O)NCc2cccs2)c1N,68.5% (active)
17,C[C@H]1CCCCO[C@@H](CN(C)Cc2ccccc2)[C@@H](C)CN([C@@H](C)CO)C(=O)c2cc(NC(=O)Cc3ccccc3)ccc2O1,-9.52%
18,COc1ccc2[nH]c(C(=O)N/N=C/c3cc(OC)c(OC)c(OC)c3)cc2c1,85.3% (active)
19,COc1ccc(S(=O)(=O)N(C)C[C@H]2OCCCC[C@@H](C)Oc3ccc(NC(=O)NC(C)C)cc3C(=O)N([C@H](C)CO)C[C@H]2C)cc1,17%
20,C[C@@H](O)C#Cc1ccc2c(c1)O[C@@H](CN(C)C)[C@@H](C)CN([C@@H](C)CO)S2(=O)=O,-0.827%
21,CN1CCN(C(=O)C[C@H]2C[C@@H]3c4cc(NS(=O)(=O)c5ccc(F)cc5)ccc4O[C@@H]3[C@@H](CO)O2)CC1,-4.63%
22,COc1ccc(S(=O)(=O)Nc2cccc3c2O[C@@H](CN(C)C(=O)Nc2ccccc2)[C@@H](C)CN([C@H](C)CO)C3=O)cc1,11%
23,C[C@H]1CN([C@@H](C)CO)S(=O)(=O)c2ccc(C#Cc3ccccc3F)cc2O[C@@H]1CN(C)C(=O)c1ccc2c(c1)OCO2,72.5% (active)
